Measurements as given in PubChem BioAssay.
Several values for one entry are separate records, joined by “and”; a condition that tells them apart may be missing. Equal entries are not always repeated. Records with an inconclusive call do not appear. Activity calls are given as the source filed them. Cut-off read from the data, not from the text of the source, unless noted: active = inhibition above about 80%; inactive = the rest.

What was measured:
[1] = liver-stage malaria parasite load reduction – cell-based, known kinase inhibitor set, luminescence, hepatoma host viability (AID 624392; call rule not given here;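 note: infected cells incubated roughly two days before readout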); settings: Plasmodium liver stage in hepatoma cells, luciferase luminescence, concentration not given here; liver cell % of control: measured here: host liver cell viability; parasite % of control: stronger effect = lower value
[2] = chitosan synthesis blockers in C. neoformans – flow cytometry, Cibacron Brilliant Red staining (AID 1347148; call rule not given here;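 note: compound exposure lasted three days at 37 degrees C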); settings: Cryptococcus neoformans chitosan, stronger effect = lower value; at 10 µM unless noted
[3] = growth inhibition, single agents and combos, UWB1.289, cell-based, BGB or cisplatin combos, synergistic combos for chromothripsis tumors (AID 1671456); settings: UWB1.289 ovarian carcinoma cells, stronger effect = higher value;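 note: cells exposed to compound for four days; 0% = vehicle DMSO and 100% = killing by high DMSO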
[4] = growth inhibition, single agents and combos, LFS_MB_2R, cell-based, cisplatin combos, synergistic combos for chromothripsis tumors (AID 1671457); settings: LFS_MB_2R medulloblastoma cells, stronger effect = higher value;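 note: cells exposed to compound for four days before readout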
[5] = UWB1.289_BRCA1 ovarian cancer growth, cell-based, BGB or cisplatin combinations (AID 1671459); settings: UWB1.289 BRCA1 ovarian carcinoma, drug combinations, stronger effect = higher value
[6] = drug combination toxicity in non-malignant astrocytes – cell-based, BGB or cisplatin IC20 combos, cytotoxicity control for chromothriptic childhood tumor combination screen (AID 1671460); settings: Human astrocytes, viability inhibition, drug combinations, at 0.5 µM, stronger effect = higher value;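 note: cells exposed to compounds for 96 hours before viability readout; 0% = vehicle and 100% = killing control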
[7] = molecular target: ATP-dependent translocase ABCB1 (Homo sapiens) (UniProt P08183); experiment: P-glycoprotein substrate transport blockade – cell-based (AID 377; in the data active = fluorescence slope change above about 50%); settings: MDR1-expressing cells, fluorescent substrate accumulation slope; stronger effect = higher value; concentration not given here
Chain of ATP-dependent translocase ABCB1 (Homo sapiens) (P08183 whole entry, looked up): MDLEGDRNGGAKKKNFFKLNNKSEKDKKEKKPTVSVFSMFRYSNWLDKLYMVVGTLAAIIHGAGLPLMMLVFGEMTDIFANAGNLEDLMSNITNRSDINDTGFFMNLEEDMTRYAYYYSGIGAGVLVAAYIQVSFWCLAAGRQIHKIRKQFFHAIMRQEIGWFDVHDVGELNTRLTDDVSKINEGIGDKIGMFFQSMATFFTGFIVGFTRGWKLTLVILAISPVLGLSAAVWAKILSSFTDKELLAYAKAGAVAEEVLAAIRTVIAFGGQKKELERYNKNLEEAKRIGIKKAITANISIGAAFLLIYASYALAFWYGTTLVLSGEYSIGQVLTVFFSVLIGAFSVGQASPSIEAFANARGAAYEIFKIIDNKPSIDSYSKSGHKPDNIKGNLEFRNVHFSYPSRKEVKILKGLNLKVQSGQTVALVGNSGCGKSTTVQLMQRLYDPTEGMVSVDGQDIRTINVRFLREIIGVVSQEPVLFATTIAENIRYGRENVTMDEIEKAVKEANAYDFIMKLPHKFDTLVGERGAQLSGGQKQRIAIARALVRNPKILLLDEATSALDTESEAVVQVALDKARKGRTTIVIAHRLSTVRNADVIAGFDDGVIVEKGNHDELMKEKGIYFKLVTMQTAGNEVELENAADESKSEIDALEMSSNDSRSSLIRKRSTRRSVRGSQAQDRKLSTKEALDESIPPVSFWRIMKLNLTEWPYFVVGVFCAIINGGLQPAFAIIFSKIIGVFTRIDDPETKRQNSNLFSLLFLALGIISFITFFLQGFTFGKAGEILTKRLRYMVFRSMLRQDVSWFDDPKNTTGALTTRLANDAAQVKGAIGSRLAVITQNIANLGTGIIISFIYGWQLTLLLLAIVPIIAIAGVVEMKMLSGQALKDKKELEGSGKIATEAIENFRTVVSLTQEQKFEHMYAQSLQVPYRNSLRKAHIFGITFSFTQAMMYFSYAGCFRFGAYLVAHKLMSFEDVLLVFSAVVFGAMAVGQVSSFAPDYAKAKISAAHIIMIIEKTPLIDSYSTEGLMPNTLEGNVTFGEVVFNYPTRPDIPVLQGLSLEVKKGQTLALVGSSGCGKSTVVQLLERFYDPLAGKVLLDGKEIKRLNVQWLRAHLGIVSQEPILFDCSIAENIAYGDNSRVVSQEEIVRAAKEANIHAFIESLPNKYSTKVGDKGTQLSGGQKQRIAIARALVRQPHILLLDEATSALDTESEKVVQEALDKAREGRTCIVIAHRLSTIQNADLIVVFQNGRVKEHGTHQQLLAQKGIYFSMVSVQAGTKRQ

[8] = measured here: inhibition with BGB combination, at 0.05 µM
[9] = measured here: inhibition with cisplatin combination, at 0.05 µM
[10] = measured here: combination with cisplatin, at 0.5 µM
[11] = measured here: combination with cisplatin, at 5 µM
[12] = BGB combination, concentration series, at 5 µM
[13] = cisplatin combination, concentration series, at 5 µM
[14] = measured here: combo with BGB IC20
[15] = measured here: combo with cisplatin IC20

C=CC(=O)Nc1cc2c(Nc3ccc(F)c(Cl)c3)ncnc2cc1OCCCN1CCOCC1
liver cell % of control [1]: 85.5% and 77.3% and 90.4%
parasite % of control [1]: 36.7% (inactive) and 39.4% (inactive) and 33.2% (inactive)

Cc1ccc(Nc2nccc(N(C)c3ccc4c(C)n(C)nc4c3)n2)cc1S(N)(=O)=O
liver cell % of control [1]: 87.8% and 92.8% and 108%
parasite % of control [1]: 30.2% (inactive) and 10.9% (inactive) and 16.3% (inactive)

N=C(N)c1ccc2cc(OC(=O)c3ccc(N=C(N)N)cc3)ccc2c1
fold fluorescence [2]: 12.2 [at 143.9 µM] (inactive)

CC1=C(C)C(=O)C(CCCCC#CCCCC#CCO)=C(C)C1=O
fold fluorescence [2]: 9.55 [at 153.2 µM] (inactive)

C#Cc1cccc(Nc2ncnc3cc(OCCOC)c(OCCOC)cc23)c1
liver cell % of control [1]: 94.7% and 95% and 97.1%
parasite % of control [1]: 281% (inactive) and 87% (inactive) and 63.1% (inactive)

CCOC(=O)Nc1ccc(NCc2ccc(F)cc2)nc1N
inhibition ([3]; at 0.5 µM): 4.04% (inactive)
inhibition [3, 8]: -16.5%
inhibition [3, 9]: -2.73%
inhibition ([4]; at 0.5 µM): -26.1% (inactive)
inhibition [4, 10]: -30.1%
inhibition [4, 11]: -38%
inhibition [5, 12]: -6.96%
inhibition ([5]; at 0.5 µM): -1.39% (inactive)
inhibition [5, 13]: 8.03%
inhibition [6]: 3.76% (inactive)
inhibition [6, 14]: 6.16%
inhibition [6, 15]: 13.9%

C[C@@H]1C[C@H]2[C@@H]3CCC4=CC(=O)C=C[C@]4(C)[C@@]3(Cl)[C@@H](O)C[C@]2(C)[C@@]1(OC(=O)c1ccco1)C(=O)CCl
fluorescence slope change [7]: 21.4% (inactive)

O=c1[nH]c(=O)n([C@H]2C[C@H](O)[C@@H](CO)O2)cc1C(F)(F)F
inhibition ([3]; at 0.5 µM): -11.1% (inactive)
inhibition [3, 8]: -14.4%
inhibition [3, 9]: -6.35%
inhibition ([4]; at 0.5 µM): -13.5% (inactive)
inhibition [4, 10]: -15.3%
inhibition [4, 11]: -85.8%
inhibition [5, 12]: 3.66%
inhibition ([5]; at 0.5 µM): -12.4% (inactive)
inhibition [5, 13]: 9.54%
inhibition [6]: -1.16% (inactive)
inhibition [6, 14]: 5.49%
inhibition [6, 15]: -19.9%

C(=C\c1ccccc1)/CN1CCN(C(c2ccccc2)c2ccccc2)CC1
fluorescence slope change [7]: 102% (active)

CCCCCCCCCCCCCCC[C@H](O)[C@@H](N)CO
fold fluorescence [2]: 7.01 (inactive)

OCCN1CCN(CC/C=C2/c3ccccc3Sc3ccc(C(F)(F)F)cc32)CC1
fluorescence slope change [7]: 77.6% (active)

O=c1[nH]c(=O)n([C@H]2C[C@H](O)[C@@H](CO)O2)cc1Br
inhibition ([3]; at 0.5 µM): 3.4% (inactive)
inhibition [3, 8]: -18.3%
inhibition [3, 9]: -5.15%
inhibition ([4]; at 0.5 µM): -21.2% (inactive)
inhibition [4, 10]: -22.2%
inhibition [4, 11]: -17.4%
inhibition [5, 12]: 35.6%
inhibition ([5]; at 0.5 µM): 9.43% (inactive)
inhibition [5, 13]: 29%
inhibition [6]: 11% (inactive)
inhibition [6, 14]: 6.3%
inhibition [6, 15]: 12.5%

C[C@H](NCCc1ccc(O)cc1)[C@H](O)c1ccc(O)cc1
fluorescence slope change [7]: 27.4% (inactive)

OCCOCCN1CCN(C(c2ccccc2)c2ccc(Cl)cc2)CC1 (stereo not drawn)
fluorescence slope change [7]: 127% (active)

Cc1ncc(C[n+]2csc(CCO)c2C)c(N)n1
fluorescence slope change [7]: 80.3% (active)

CC1(C)[C@@H](OC(=O)CCC(=O)O)CC[C@]2(C)[C@H]3C(=O)C=C4[C@@H]5C[C@@](C)(C(=O)O)CC[C@]5(C)CC[C@@]4(C)[C@]3(C)CC[C@@H]12
fluorescence slope change [7]: 123% (active)

C#CC1(O)CC[C@H]2[C@@H]3CCC4=CCCC[C@@H]4[C@H]3CC[C@@]21C (stereo partly drawn)
fluorescence slope change [7]: 88.5% (active)
